Experimental data reported in PubChem BioAssay AID2172 (The Scripps Research Institute Molecular Screening Center, 2009).
This is one part of the list. Activity calls are given as the source filed them. The rule behind the calls is not given here.

Experiment: compounds displacing fluorescent intercalator from DNA, dose response, counter-screen for HCV NS3 helicase inhibitor project, biochemical, fluorescence (AID 2172)
Details: fluorescent intercalator displacement from DNA

Structure (SMILES)	IC50
Cc1cc(N2C(=O)C(O)=C(C(=O)c3ccc(C)o3)C2c2ccc(OCc3ccccc3)cc2)no1 (centres undefined)	> 79.4 µM (inactive)
CC(Oc1ccccc1)C(=O)Nc1oc(-c2ccco2)c(-c2ccco2)c1C#N (centres undefined)	> 79.4 µM (inactive)
Cc1cc(O)c(C(=O)/C=C/c2c(F)c(F)c(F)c(F)c2F)c(=O)o1	> 79.4 µM (inactive)
Cc1ccc(/C=C/C(=O)Nc2ccc([N+](=O)[O-])c(NC(=O)/C=C/c3ccc(C)o3)c2)o1	> 79.4 µM (inactive)
